# Test results taken from PubChem BioAssay (Tox21).
# A number with no mark means an inactive call. Active and inactive are the calls of the source. The call rests on the fitted dose curve.
# Target: Acetylcholinesterase (Homo sapiens) (UniProt P22303)
# Assay: Acetylcholinesterase (AChE) small molecule antagonists: enzyme-based qHTS assay with human liver microsomes (AID 1347399); further: nearly all actives have a fitted effect of over 60% in size
# Conditions: Potency: qHTS inhibition; outcome: qHTS inhibition; series mostly up to 115 µM; activity change, negative = inhibition: at the top concentration
# Outline: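 Recombinant human AChE (50 mU/mL in the enzyme mix) and human liver microsomes (0.25 mg/mL final) were preincubated with compound and NADPH (0.25 mg/mL final) for 30 min at 37 C. Acetylthiocholine/DTNB was then added; thiocholine was read colorimetrically after 10 min at room temperature.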
# On the % scale 0 is the no-effect control and ±100 the full control effect.
# Chain of Acetylcholinesterase (Homo sapiens) (P22303 whole entry, looked up): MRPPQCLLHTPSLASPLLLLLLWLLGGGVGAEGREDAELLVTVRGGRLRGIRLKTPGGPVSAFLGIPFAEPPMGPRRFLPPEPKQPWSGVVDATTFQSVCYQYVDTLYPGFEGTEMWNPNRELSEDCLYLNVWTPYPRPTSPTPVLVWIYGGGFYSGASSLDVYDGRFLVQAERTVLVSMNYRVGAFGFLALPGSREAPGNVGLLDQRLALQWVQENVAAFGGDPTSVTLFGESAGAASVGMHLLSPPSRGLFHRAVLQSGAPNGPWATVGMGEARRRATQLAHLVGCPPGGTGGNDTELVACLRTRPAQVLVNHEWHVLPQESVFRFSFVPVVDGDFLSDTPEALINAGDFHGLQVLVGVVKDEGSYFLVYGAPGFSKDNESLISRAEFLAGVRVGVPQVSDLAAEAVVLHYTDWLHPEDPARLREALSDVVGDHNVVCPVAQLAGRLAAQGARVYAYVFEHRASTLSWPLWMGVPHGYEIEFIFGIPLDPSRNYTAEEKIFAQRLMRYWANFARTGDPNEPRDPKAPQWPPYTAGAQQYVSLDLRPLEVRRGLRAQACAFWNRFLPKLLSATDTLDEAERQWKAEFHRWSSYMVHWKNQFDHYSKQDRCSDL
Structure (SMILES),"activity change, negative = inhibition",Potency
CCCCCCCCCCCC(=O)OCC(C)OC(=O)CCCCC(=O)O (centres undefined),-0.728% [at 53 µM],–
c1ccc2sc(SN3CCOCC3)nc2c1,-12.2% [at 53 µM],–
O=C(O)CCSSCCC(=O)O,-1.17%,–
Nc1nc(N)c2nc(-c3ccccc3)c(N)nc2n1,–,inactive
CC(C)Nc1cccnc1N1CCN(C(=O)c2cc3cc(NS(C)(=O)=O)ccc3[nH]2)CC1,0.277% [at 53 µM],–
CC1CCC(CO)CC1 (centres undefined),-0.312%,–
CCN(Cc1cccnc1)C(=O)c1cccc(Cl)c1[C@]1(C)C(=O)N(Cc2ccc(OC)cc2OC)c2ccc(Cl)cc21,3.15%,–
C[C@H]1C[C@H]2[C@@H]3CCC4=CC(=O)C=C[C@]4(C)[C@@]3(Cl)[C@@H](O)C[C@]2(C)[C@@]1(O)C(=O)CO,-0.588% [at 53 µM],–
CN1CCN(C2=Nc3cc(F)ccc3Cc3ccccc32)CC1,1.03% [at 53 µM],–
C1CCCNCCC1,0.081%,–
O=C1c2ccccc2CCc2ccccc21,–,inactive
c1ccc(-c2ccccn2)nc1,0.892%,–
CC(=O)Oc1c(C)c(C)c2c(c1C)CC[C@@](C)(CCC[C@H](C)CCC[C@H](C)CCCC(C)C)O2,–,inactive
CCCCOCCOC(=O)c1ccccc1C(=O)OCCOCCCC,–,inactive
C=C(C)C(=O)OCc1ccccc1,-0.769%,–
O=C(/C=C/c1ccccc1)OCc1ccccc1,–,inactive
CCOCCOCCOCCO,–,inactive
CCCCCCCCCCCC(=O)Cl,-0.642%,–
O=C(NO)c1ccccc1,1.02%,–
O=C[C@@H](O)[C@H](O)[C@H](O)CO,0.535%,–

Structure (SMILES),"activity change, negative = inhibition",Potency
COC(=O)c1c(C)cc(O)c(C)c1O,-1.22%,–
O=S(=O)(Cl)c1c(Cl)cccc1Cl,0.0927%,–
CC(=O)OC(C(=O)c1ccccc1)c1ccccc1 (centres undefined),0.341%,–
CC(=O)CC(=O)Nc1ccc(C)cc1C,0.229%,–
CC(C)(C)c1nnc(NS(=O)(=O)c2ccccc2)s1,-1.18% [at 53 µM],–
CCCC(C)=O,–,inactive
Cc1c(F)cc2c(=O)c(C(=O)O)cn3c2c1CCC3C (centres undefined),1.01% [at 53 µM],–
COc1ccc(-n2nc(CCC(=O)N(C)O)cc2-c2ccc(Cl)cc2)cc1,-1.17% [at 53 µM],–
CCC(=O)O[C@]1(C(=O)SCF)[C@H](C)C[C@H]2[C@@H]3C[C@H](F)C4=CC(=O)C=C[C@]4(C)[C@@]3(F)[C@@H](O)C[C@@]21C,-1.12% [at 53 µM],–
O=P(O)(OCc1ccccc1)OCc1ccccc1,0.0835%,–
O[C@@H](COc1cccc2ncccc12)CN1CCN(C2c3ccccc3[C@@H]3[C@H](c4ccccc42)C3(F)F)CC1 (some centres undefined),4.29% [at 53 µM],–
O=C(Oc1ccccc1C(=O)O)c1ccccc1O,-0.672% [at 53 µM],–
CCCCOCC(C)OCC(C)O (centres undefined),2.39%,–
CCCCOCCOC(=O)COc1cc(Cl)c(Cl)cc1Cl,0.306%,–
CCOC(=O)COc1ccc2c(C)c(CCN(CC)CC)c(=O)oc2c1Cl,-22.2% [at 53 µM],–
CCn1cc(C(=O)O)c(=O)c2cc(F)c(N3CCNCC3)nc21,-1.16% [at 53 µM],–
C=C(C)C(N)=O,–,inactive
CNC[C@H](O)[C@@H](O)[C@H](O)[C@H](O)CO,–,inactive
S=C([S-])NCCNC(=S)[S-].S=C([S-])NCCNC(=S)[S-].[Mn+2].[Zn+2],-19.5% [at 53 µM],–
